The test system of experiment [1] is transactivating tegument protein VP16 (Human herpesvirus 1). Kind of experiment: compounds suppressing VP16-driven luciferase signal – cell-based, luminescence, single concentration, counter-screen for SRC2 inhibitor project (AID 652007). To be noted: cell-based VP16 transactivation luciferase reporter, at 8.9 µM, stronger effect = higher value.
Experiment [2] deals with Nuclear receptor coactivator 2 (Homo sapiens) (UniProt Q15596). As to the kind of experiment: inhibition of GAL4-SRC2 driven luciferase expression – cell-based, luminescence, HEK293, triplicate, confirmation (AID 652008;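 active = mean inhibition above 46.5%, the solvent-only control mean plus 3 SD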;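 note: 0% = DMSO-treated cells and 100% = Gossypol at 36 µM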). To be noted: HEK293 GAL4-SRC2 luciferase reporter, at 8.9 µM, stronger effect = higher value.

Unmarked numbers belong to inactive results. Activity calls are given as the source filed them. Cut-off read from the data, not from the text of the source, unless noted: active = inhibition above about 36%; inactive = the rest.

Nuclear receptor coactivator 2 (Homo sapiens), sequence (Q15596 whole entry, looked up, the tested form may be a part): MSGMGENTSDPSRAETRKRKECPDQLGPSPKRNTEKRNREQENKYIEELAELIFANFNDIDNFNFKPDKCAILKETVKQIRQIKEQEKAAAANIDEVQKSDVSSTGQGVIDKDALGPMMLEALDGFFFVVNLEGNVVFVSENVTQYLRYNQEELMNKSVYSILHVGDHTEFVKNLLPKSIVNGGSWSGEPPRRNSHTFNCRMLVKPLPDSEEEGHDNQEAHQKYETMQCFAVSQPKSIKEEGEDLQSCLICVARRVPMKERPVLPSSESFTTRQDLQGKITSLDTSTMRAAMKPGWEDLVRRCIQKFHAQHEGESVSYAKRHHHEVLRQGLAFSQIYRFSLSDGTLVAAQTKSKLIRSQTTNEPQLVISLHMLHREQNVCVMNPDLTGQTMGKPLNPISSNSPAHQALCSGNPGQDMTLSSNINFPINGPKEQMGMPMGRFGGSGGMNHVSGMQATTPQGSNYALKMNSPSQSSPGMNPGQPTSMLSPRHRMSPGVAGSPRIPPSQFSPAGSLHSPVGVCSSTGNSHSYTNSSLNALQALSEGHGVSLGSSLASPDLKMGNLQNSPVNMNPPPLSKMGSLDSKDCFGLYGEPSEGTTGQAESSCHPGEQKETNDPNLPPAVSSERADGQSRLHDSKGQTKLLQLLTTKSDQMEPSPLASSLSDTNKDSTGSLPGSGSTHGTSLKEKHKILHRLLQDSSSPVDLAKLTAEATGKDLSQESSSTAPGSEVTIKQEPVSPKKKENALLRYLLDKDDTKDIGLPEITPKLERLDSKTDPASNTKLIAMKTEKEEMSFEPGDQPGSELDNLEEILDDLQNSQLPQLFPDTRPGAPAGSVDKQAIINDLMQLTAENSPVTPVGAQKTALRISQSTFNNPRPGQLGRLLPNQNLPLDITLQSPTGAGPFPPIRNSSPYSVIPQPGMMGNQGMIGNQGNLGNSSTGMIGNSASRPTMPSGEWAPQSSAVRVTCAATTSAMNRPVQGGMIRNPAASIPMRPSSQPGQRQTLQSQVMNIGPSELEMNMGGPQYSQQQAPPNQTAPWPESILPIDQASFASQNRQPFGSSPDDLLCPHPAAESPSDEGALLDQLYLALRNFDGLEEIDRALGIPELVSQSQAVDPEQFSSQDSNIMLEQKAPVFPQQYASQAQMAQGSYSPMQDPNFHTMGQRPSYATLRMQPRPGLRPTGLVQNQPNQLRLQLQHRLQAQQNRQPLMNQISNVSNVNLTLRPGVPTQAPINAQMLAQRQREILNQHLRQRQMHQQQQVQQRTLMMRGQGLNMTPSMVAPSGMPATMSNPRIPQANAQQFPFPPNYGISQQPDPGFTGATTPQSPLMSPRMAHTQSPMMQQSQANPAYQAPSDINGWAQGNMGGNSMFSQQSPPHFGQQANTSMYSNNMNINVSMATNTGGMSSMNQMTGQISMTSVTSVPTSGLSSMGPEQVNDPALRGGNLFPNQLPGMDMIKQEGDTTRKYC

For `N#Cc1c(NC(=O)CCCC(=O)O)sc2c1CCCCC2`, the inhibition is -8.88% in experiment [1] and 44% in experiment [2].
For `O=C(CN1C(=O)c2ccccc2S1(=O)=O)c1ccccc1Cl` the same measures were 37.8% (active) and 68.9% (active).
As to `COc1cc(N(C(C)=O)c2ccc(O)cc2)c2ncccc2c1`, the inhibition in experiment [1] was 1.2%; in experiment [2], 2.41%.
Taken in the same sequence, the figures for `O=C(O)c1ccccc1C=NN1CCCCCC1` were -9.35% and -24.3%.
Taken in the same sequence, the figures for `CC12CCC(=O)C=C1CCC1C2CCC2(C)C(c3csc(N)n3)CCC12` (stereo not drawn) were 10.2% and 24.6%.
For `O=C1CSc2ccc(C(=O)Nc3cccc(S(=O)(=O)Nc4ccc(Br)cc4)c3)cc2N1` the same measures were 11.2% and 25.2%.
For `COc1cc(C(=O)NCc2ccncc2)cc(Br)c1OCc1ccccc1`, the inhibition was 0.29% in experiment [1] and 36.2% in experiment [2].
Taken in the same sequence, the figures for `Cc1cccc(C(=O)Nc2ccc(CC(=O)O)cc2)c1` were -2.26% and 26.9%.
With `CN1CCN(S(=O)(=O)c2ccc(N(C)Cc3cccc(F)c3)nc2)CC1`, the inhibition in experiment [1] is -0.35%; in experiment [2] it was -11.8%.
For `Cc1nc2cc(-c3ccc(Cl)cc3)nn2c(C)c1CCC(=O)NC(C)c1ccc2c(c1)OCCO2` (stereo not drawn) the same measures were -10.9% and 72.8% (active).
For `COc1ccc(CN2C(=O)C(CC(=O)NCCN3CCOCC3)CC(C(=O)N(C(C)C)C(C)C)=C2C)cc1` (stereo not drawn) the same measures were 0.37% and -36.3%.
For `Cc1nc2ccccc2c2c1C(=O)N(c1ccc(C(=O)O)cc1)C2=O` the same measures were -3.24% and -28.2%.
For the compound `CCC(=O)Nc1ccc(NC(=O)c2oc3ccccc3c2C)cc1`, the inhibition is -12.3% in experiment [1] and 38.1% in experiment [2].
Taken in the same sequence, the figures for `CCNC(=O)COc1ccc(/C=C2\COc3ccccc3C2=O)cc1OC` were 3.8% and 78.1% (active).
With `COc1cccc(CNc2nc(NCC3CC3)nc3ccsc23)c1OC`, the inhibition in experiment [1] is -3.78%; in experiment [2], 18.8%.
On to `Cc1ccc2c(c1)nnn2C1CCN(CC(=O)N(c2ccccc2)c2ccccc2)CC1`, for which the inhibition in experiment [1] was 14.5%; in experiment [2], 33.7%.
For `CC1CCc2nc(NC(=O)c3ccco3)sc2C1` (stereo not drawn) the same measures were -23.2% and 11.1%.
In the case of `COc1ccc(Nc2nc(C)nc3c2oc2ccccc23)c(OC)c1`, the values for the inhibition in experiment [1] and in experiment [2] were 2.99% and 4.48%, respectively.
As to `CS(=O)(=O)Nc1cccc(NC(=O)C2Cc3c(-c4cccc(F)c4)ccnc3O2)c1` (stereo not drawn), the inhibition in experiment [1] is 21.8%; in experiment [2], 36.3%.
On to `CCOC(=O)C1CCCN(C(=O)CCNS(=O)(=O)c2ccc(Br)cc2)C1` (stereo not drawn), for which the inhibition is 10.6% in experiment [1] and -4.97% in experiment [2].
Turning to `COC(=O)C1CN(Cc2ccccc2)CCS(=O)(=O)N1Cc1cn(Cc2ccc(Cl)cc2)nn1` (stereo not drawn), the results for the inhibition in experiment [1] and in experiment [2] were -13.7% and -3.09%, respectively.
For `CC(=O)Nc1ccc(NC(=O)c2nc(S(=O)(=O)Cc3cccc(C)c3)ncc2Cl)cc1` the same measures were 21.6% and 50.8% (active).
Taken in the same sequence, the figures for `CC(C)C[C@@H]1COc2cc(Br)ccc2S(=O)(=O)N1Cc1cn(CCC2OCCCO2)nn1` were -3.85% and 3.37%.
For `Cn1nnnc1Sc1ncnc2scc(-c3ccsc3)c12` the same measures were 18.3% and 45%.
In the case of `Cc1onc(C(=O)N2CCC(Cc3ccccc3)CC2)c1[N+](=O)[O-]`, the inhibition in experiment [1] is -1.3%; in experiment [2] it was 5.37%.
On to `CCN1C=CC(=C2C(=O)c3ccccc3C2=O)C=C1`, for which the inhibition in experiment [1] is 42.3% (active); in experiment [2], 58.6% (active).
With `Clc1cccc(-c2nc(-c3ccccn3)no2)c1`, the results for the inhibition in experiment [1] and in experiment [2] were -11% and 7.62%, respectively.
For `COCCN(C(=O)CC1C(=O)NCCN1Cc1ccc(-c2ccccc2)cc1)C(C)C` (stereo not drawn) the same measures were -1.75% and -6.54%.
For `O=C(NC1CC1)c1ccc(-c2nc3ccccc3s2)s1` the same measures were -51.1% and 16.9%.
Turning to `CCc1nnc(NC(=O)c2nc(S(=O)(=O)Cc3ccc(C)cc3)ncc2Cl)s1`, the inhibition is 48.1% (active) in experiment [1] and 58.3% (active) in experiment [2].
For `O=C(CSCCO)Nc1ccc(C23CC4CC(CC(C4)C2)C3)cc1` the same measures were -57.7% and 41.9%.
Taken in the same sequence, the figures for `O=C(CCc1nnc(-c2ccc(-c3ccccc3)cc2)o1)NCCc1ccccn1` were 14.7% and 54% (active).
For `Cc1ccoc1C(=O)Nc1ccc(CC(=O)O)cc1` the same measures were 41.7% (active) and 83.4% (active).
As to `CC(=O)Nc1nc(-c2ccc3c(c2)CCN3C(=O)C2CC2)c(C)s1`, the values for the inhibition in experiment [1] and in experiment [2] were 13.2% and 49.3% (active), respectively.

These data come from PubChem BioAssay.
